In the library only some 6.7% were active in any assay of this set; here they are far more common.
FBA Mtb inh – inhibitors of M. tuberculosis fructose-bisphosphate aldolase. 360,000 compounds, 2.3% hits. AID 588726. inhibition, % at 1 µM. P9WQA3. purified M. tuberculosis FBA, fluorescence read-out; in the data active = inhibition above about 27%;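 also: 0% = vehicle and 100% = reference inhibitor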
BoNT-A LC inh2 – blocks Botulinum neurotoxin A light chain protease; multiplex microsphere protease substrate cleavage, flow cytometry; inhibition, % at 10 µM; 360,000 compounds, 0.17% hits; AID 588499; also: plate controls were buffer without enzyme for full effect and enzyme alone for no effect
Anthrax LF prot – blocks Bacillus anthracis lethal factor protease | multiplex microsphere protease cleavage assay, LF | inhibition, % at 10 µM | 360,000 compounds, 0.12% hits; also: plate controls were buffer without enzyme for full effect and enzyme alone for no effect
Target sequence (P15917 whole entry, looked up): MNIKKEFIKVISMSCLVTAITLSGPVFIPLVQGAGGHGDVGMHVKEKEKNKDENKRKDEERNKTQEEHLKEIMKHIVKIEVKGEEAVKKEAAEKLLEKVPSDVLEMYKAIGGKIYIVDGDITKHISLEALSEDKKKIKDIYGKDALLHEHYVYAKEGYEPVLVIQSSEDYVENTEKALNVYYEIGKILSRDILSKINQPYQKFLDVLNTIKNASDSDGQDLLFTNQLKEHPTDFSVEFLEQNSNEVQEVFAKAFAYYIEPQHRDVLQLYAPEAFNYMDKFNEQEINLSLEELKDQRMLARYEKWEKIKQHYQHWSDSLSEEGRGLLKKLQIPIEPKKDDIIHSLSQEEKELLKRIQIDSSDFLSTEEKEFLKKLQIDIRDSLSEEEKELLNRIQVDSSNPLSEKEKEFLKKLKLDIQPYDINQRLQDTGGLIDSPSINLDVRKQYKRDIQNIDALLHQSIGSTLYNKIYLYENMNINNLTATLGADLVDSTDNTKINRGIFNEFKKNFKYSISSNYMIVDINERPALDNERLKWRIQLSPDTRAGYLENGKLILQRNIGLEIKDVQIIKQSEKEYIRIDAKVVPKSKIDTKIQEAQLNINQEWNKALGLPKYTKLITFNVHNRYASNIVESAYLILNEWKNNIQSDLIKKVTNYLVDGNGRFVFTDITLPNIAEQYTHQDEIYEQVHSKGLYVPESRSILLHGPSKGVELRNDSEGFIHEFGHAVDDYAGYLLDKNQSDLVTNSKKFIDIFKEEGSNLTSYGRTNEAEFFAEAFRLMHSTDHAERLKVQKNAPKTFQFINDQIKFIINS
Bead autofluor – compound fluorescence in toxin protease inhibitor counterscreen | compound autofluorescence counterscreen, microsphere flow cytometry; hits give high values | 360,000 compounds, 3.1% hits | fluorescence intensity (concentration not given with the values); in the data active = fluorescence intensity above about 16000; inconclusive = no clear call, values can overlap the other calls
BoNT-F LC inh – blocks Botulinum neurotoxin F light chain protease; Multiplex microsphere protease cleavage assay, flow cytometry; inhibition, % at 10 µM; 360,000 compounds, 0.22% hits; AID 588497; in the data active = inhibition above about 35%, passing the limit was not always enough; inconclusive = no clear call, values can overlap the other calls; also: plate controls were buffer without enzyme for full effect and enzyme alone for no effect
GDH-TPI counter – counter-screen for M. tuberculosis FBA inhibitors: GDH-TPI coupled enzymes | inhibition, % at 4.8 µM | GDH-TPI coupled enzyme counterscreen, NADH absorbance | 360,000 compounds, 1.2% hits; in the data active = inhibition above about 30%;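 also: 0% = DMSO wells and 100% = wells lacking the enzyme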
Numbers without * were called inactive; ? = inconclusive; nt = no result shown; + = active, no number. Rule as the data show it, unless noted: active = inhibition above about 30%; inconclusive = no clear call, values can overlap the other calls; inactive = below that.

SMILES	FBA Mtb inh	BoNT-A LC inh2	Anthrax LF prot	Bead autofluor	BoNT-F LC inh	GDH-TPI counter
c1ccc(-c2nnc(-c3ccco3)n2-c2ccccc2)cc1	8	-1	-10	4185	9	-2
Cc1ccc[n+](CC(=O)Nc2ccc([N+](=O)[O-])cc2)c1	2	-1	-6	3048	?	42*
COc1ccc(NC(=O)C(NC(=O)c2ccccc2)C(C)C)cc1 (stereo not drawn)	2	0	-6	5635	5	-4
Cc1cc(Cl)c(S(=O)(=O)Nc2ccc3c(c2)OCCO3)cc1OCC(=O)NC1CCCCC1	1	?	-3	19863*	1	-11
COc1ccc([C@H]2CC(=O)C=C(c3cc4ccccc4s3)C2)cc1OC	0	1	-5	4134	-4	33*
CS(=O)(=O)Nc1ccc(C(=O)N2CCN(c3ccccc3)CC2)cc1	0	2	-6	22316*	5	1
COc1cc(OC)cc(C(=O)Nc2ccc(S(=O)(=O)N(C)C)cc2)c1	-1	1	-2	19847*	-2	-5
O=C(COc1ccc(Cl)cc1)Nc1nc(-c2ccc(S(=O)(=O)N3CCOCC3)cc2)cs1	3	?	-2	22761*	0	5
Cc1ccc(-c2c(C#N)c(N)n3c(nc4ccccc43)c2C#N)cc1	119*	3	3	4249	27	12
CCc1ccccc1NC(=O)c1cnccn1	-2	-2	0	21346*	-4	5
COc1ccc(C2=NN(C(=O)c3ccco3)C(c3cccs3)C2)cc1OC (stereo not drawn)	-2	-1	-7	3686	-11	38*
NC(=S)N/N=C/c1cccc(/C=N/NC(N)=S)c1	-1	-4	5	4652	-15	37*
c1cc(-c2nnn(CCOCCn3nnc(-c4ccncc4)n3)n2)ccn1	1	-2	12	3404	26	-3
O=C(c1ccc(Cl)cc1[N+](=O)[O-])N1CCOCC1	1	-1	-2	4943	-3	-4
COc1ccc(CSc2nc(CSC)cc(N3CCOCC3)n2)cc1	2	-1	2	9509	-20	4
COc1cc(-c2cc(C(=O)NCc3ccco3)c3ccccc3n2)cc(OC)c1OC	-2	-2	1	3582	5	14
CCOC(=O)CNC(=O)N1Cc2cc(-c3ccc(OC)cc3)ccc2-n2nncc2C1	124*	1	8	6019	7	nt
CC(=O)Nc1ccc(S(=O)(=O)NCCSCc2c(Cl)cccc2Cl)cc1	-6	-4	-2	21984*	-7	-2
CCOc1ccc(Nc2nc(N3CCOCC3)nc(N3CCOCC3)n2)cc1	6	nt	nt	nt	nt	19
O=C(CCc1nc(-c2ccccc2)no1)NC1CCCCC1	1	4	-5	21669*	4	8
Cc1c(N/N=C(\C#N)C(=O)c2ccc(Cl)cc2)c(=O)n(-c2ccccc2)n1C	-14	-1	0	2450	-16	23
COc1ccc2nc(C)cc(SCC(=O)Nc3c(C)cc(C)cc3C)c2c1	0	4	0	18106*	2	3
C=CCSc1nnc(-c2ccccc2N=Cc2c(C)[nH]n(-c3ccccc3)c2=O)c(=O)[nH]1	0	0	-4	3809	-23	43*
Cc1nc2ncnn2c(N2CCN(C(=O)c3cccc(F)c3)CC2)c1C	3	0	-1	4917	-9	-3
CCOc1ccc(NC(=O)C2CC(=O)N3CCCN=C3S2)cc1 (stereo not drawn)	1	1	5	3965	4	6
SMILES	FBA Mtb inh	BoNT-A LC inh2	Anthrax LF prot	Bead autofluor	BoNT-F LC inh	GDH-TPI counter
O=C(CSCc1cnn(-c2ccccc2)c1-n1cccc1)NCc1ccccn1	4	-1	-3	3261	-4	2
O=C(CSc1nc2ccc([N+](=O)[O-])cc2[nH]1)NC1CCCCC1	-3	?	2	20507*	2	1
CCOc1cc(Br)c(CN2C(=O)NC3(CCCCCC3)C2=O)cc1OCC	5	0	0	5508	-5	-3
CC1(c2ccccc2)NC(=O)N(CC(=O)N2CCOCC2)C1=O (stereo not drawn)	0	0	-1	11302	2	-9
CCOc1ccc2nc(N(Cc3ccccc3)C(=O)CCNC(C)=O)sc2c1	-2	2	-4	4850	6	-4
COc1ccc(N2C(=O)CS/C2=N\C(=S)Nc2ccccc2)cc1	0	2	8	4217	?	37*
COc1cccc(-c2cc(C(F)(F)F)nc(N3CCOCC3)n2)c1	2	2	-2	3152	11	14
CNC(=O)c1nc(C)n(-c2cc(Cl)cc(Cl)c2)n1	1	-1	2	6044	-5	2
CC(C)NC(=O)COc1ccc(S(=O)(=O)N2CCCC2)cc1	-1	-2	-10	4100	-8	3
Cc1c(N=Cc2cc3c(cc2Cl)OCO3)c(=O)n(-c2ccccc2)n1C	1	1	-3	23177*	0	23
Cc1cccc(Oc2cc(N)cc([N+](=O)[O-])c2)c1	-2	1	0	3076	-11	-1
COC(=O)c1cc(OC)c(OC)cc1NC(=S)N1CCCCC1	-1	5	2	20422*	8	1
C=CCN(C(=O)Nc1ccc(F)cc1)C1CC(=O)N(c2ccc(OC)cc2)C1=O (stereo not drawn)	0	4	-6	21431*	3	-2
CC1CCCCN1CCNS(=O)(=O)c1ccc2c(c1)oc(=O)n2C (stereo not drawn)	4	?	-3	22199*	-6	1
O=C(NCc1ccncc1)c1cccc(S(=O)(=O)Nc2ccc(SC(F)F)cc2)c1	1	0	-3	?	-7	-11
CCc1cc(C(=O)N2CCCC(C(=O)c3cccc(OC(C)C)c3)C2)n(C)n1 (stereo not drawn)	0	-1	-5	4734	-11	-7
O=C(O)Cn1nnnc1-c1ccc(F)cc1	1	3	-2	21941*	4	6
CC1CCN(C(=O)CCc2nc3cc(S(=O)(=O)N(C)C)ccc3n2C)CC1	1	?	1	20932*	-4	0
CCCCC(=O)N(C)c1c(CC)nc2c(OCCC3CCCCC3)cccn12	-1	0	-4	3488	2	-1
Cc1ccc(C(=O)Nc2nnc(C)s2)o1	-1	0	-4	13093	-1	22
O=C(NCc1nnnn1-c1ccccc1)c1ccc2ccccc2c1	3	0	4	3924	2	2
N#Cc1sc2nc(-c3cccs3)cc(-c3ccc(Cl)cc3)c2c1N	7	?	12	16199*	2	28
O=C(NC1CCN(Cc2ccccc2)CC1)c1ccc(S(=O)(=O)NCc2ccco2)cc1	4	-1	0	3395	-2	1
CSc1nncc(=O)[nH]1	-3	-2	2	21213*	-4	1
CCC(C)[C@H](NC(=O)NC1CC1)C(=O)O (stereo partly drawn)	-6	?	-2	23360*	0	-6
COc1ccccc1-c1nc(C#N)c(NCCCn2ccnc2)o1	+	-1	-16	4177	1	6
COc1ccc2c(-c3ccc(S(N)(=O)=O)cc3)c(-c3ccc(S(C)(=O)=O)cc3)sc2c1	+	0	-1	3838	-2	12
